Measurements as given in PubChem BioAssay (NCATS).
Inconclusive results are not listed. Calls of active or inactive are those of the source. The call rests on the fitted dose curve; in most records, active means well fitted inhibition curve with a large enough effect; inconclusive means small, poorly fitted or top-dose-only effect; inactive means flat fitted curve, though single readings scatter.

Tested on: NIH3T3
Experiment: qHTS assay to identify novel small-molecules to repurpose for Merkel cell carcinoma treatment (AID 1296009); further: nearly all actives have a fitted effect of over 60% in size
Conditions: MCC and control cell lines, CellTiter-Glo viability, 72 h; at 44.8 µM (top of the series) unless noted
Outline: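 Cell viability measured by CellTiter-Glo following 72 hr compound treatment at 37 degree celsius, with NPC and MIPE libraries tested in 8- and 11-point concentration series.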

SMILES | outcome
COC(=O)C12C(=O)C(C)=C(O)C1(C)C(C)=CC1C34CCC(OC3=O)C(C)(C)C4CCC12C (stereo unspecified) | inactive [at 17.4 µM]
CC(C)=CCCC1(C)Oc2cc3c(c4c2C2C(O4)C(C)(O)CCC21)CN(C(CCC(=O)O)C(=O)O)C3=O (stereo unspecified) | inactive [at 17.4 µM]
Cc1cc(Nc2ncc(Cl)c(Nc3ccccc3S(=O)(=O)C(C)C)n2)c(OC(C)C)cc1C1CCNCC1 | inactive
CC(=O)OC1C(O)CC(O[C@@H]2O[C@H](CO)[C@@H](O)[C@H](O)[C@H]2O)C2CCC3C(=O)OC(c4ccoc4)CC3(C)C21 (stereo partly specified) | inactive [at 17.4 µM]
NC(=O)c1ccc(OCC2NC(=O)C3CCCN3C2=O)cc1 (stereo unspecified) | inactive
COc1cc(COC2OC(CO)C(O)C(O)C2O)cc(OC)c1O (stereo unspecified) | inactive
C[C@@H]1O[C@@H](O[C@H]2[C@H](OC(=O)C34CCC5(C)C(=CCC6C7(C)CC(O)C(O[C@@H]8O[C@H](C(=O)O)[C@@H](O)[C@H](O)[C@H]8O)C(C)(C(=O)O)C7CCC65C)C3CC(C)(C)CC4O)O[C@H](C)[C@@H](O)[C@@H]2O)[C@H](O)[C@@H](O[C@@H]2OC[C@](O)(CO)[C@H]2O[C@@H]2O[C@H](CO)[C@@H](O)[C@H](O)[C@H]2O)[C@H]1O (stereo partly specified) | inactive [at 9.27 µM]
CCC(C)C(=O)O[C@@H]1[C@@H](O)[C@@H](O[C@H]2O[C@H](CO)[C@@H](O)[C@H](O)[C@H]2O)O[C@H](CO)[C@H]1O (stereo partly specified) | inactive [at 17.4 µM]
CC1(C)CC[C@]2(C(=O)O[C@@H]3O[C@H](CO)[C@@H](O)[C@H](O)[C@H]3O)CC[C@]3(C)C(=CCC4[C@@]5(C)C[C@@H](O)[C@H](O)C(CO)(CO)C5CC[C@]43C)C2[C@@H]1O (stereo partly specified) | inactive [at 17.4 µM]
O=C(O)CCc1cccc(O[C@@H]2O[C@H](CO)[C@@H](O)[C@H](O)[C@H]2O)c1O | inactive
CC(C)C1=CC2=CCC3[C@](C)(CCC[C@@]3(C)C(=O)O)C2CC1O (stereo partly specified) | inactive
CC1OC(O[C@H]2[C@@H](O)C[C@@]3(C)C([C@H](O)C[C@]4(C)C3CC=C3C5CC(C)(C)CC[C@]5(C(=O)OC5OC(CO)C(O)C(O)C5OC5OCC(OC6OCC(OC7OCC(O)C(O)C7O)C(O)C6O)C(OC6OCC(O)(CO)C6O)C5O)CC[C@]34C)[C@]2(C)CO)C(O)C(O)C1O (stereo partly specified) | inactive [at 9.27 µM]
C=C1C(=O)OC2CC(C)=C(C(C)CCCO[C@@H]3O[C@H](CO)[C@@H](O)[C@H](O)[C@H]3O)C(O)C12 (stereo partly specified) | inactive [at 17.4 µM]
CC(=O)OCC(=O)O[C@@H]1[C@H]2[C@@H](OC(=O)c3ccccc3)[C@@H](C)C[C@]2(O)[C@H](OC(C)=O)C2(C)[C@H]3CC(C)(C)C(=O)[C@@H]3CC1(OC(C)=O)[C@@H]2OC(C)=O (stereo partly specified) | inactive [at 17.4 µM]
CC(CCC1(O)OC2CC3C4CCC5CC(O[C@@H]6O[C@H](CO)[C@@H](O)[C@H](O)[C@H]6O[C@@H]6OC[C@@H](O)[C@H](O)[C@H]6O)C(O)CC5(C)C4CCC3(C)C2C1C)CO[C@@H]1O[C@H](CO)[C@@H](O)[C@H](O)[C@H]1O (stereo partly specified) | inactive [at 9.27 µM]
CC1[C@@H](O)[C@@H](O)C2[C@]3(C)C(C[C@H]4OC(=O)[C@H](O)[C@]1(O)[C@@]24C)C(C)(O)C[C@H](O)[C@H]3O (stereo partly specified) | inactive [at 17.4 µM]
C=C[C@@]1(C)CC(=O)C2[C@](C)(O1)[C@@H](OC(C)=O)[C@@H](O)[C@H]1C(C)(C)CCC[C@]21C (stereo partly specified) | inactive [at 9.27 µM]
CCS(=O)(=O)N1CCC([C@@H](C)n2c(C)c(C(=O)NCc3c(OC)cc(C)[nH]c3=O)c3ccccc32)CC1 | inactive
COc1cc(/C=C/C(=O)OC(C)(C)C(OC2OC(CO)C(O)C(O)C2O)C(=O)OCc2ccc(OC3OC(CO)C(O)C(O)C3O)cc2)ccc1O (stereo unspecified) | inactive [at 17.4 µM]
C=C1CCC2C(C)(COC3OC(COC(=O)CC(=O)O)C(O)C(O)C3O)CCCC2(C)C1CCC1=CCOC1=O (stereo unspecified) | inactive [at 17.4 µM]
CC(C)=CC/C=C(/C)[C@H]1CC[C@]2(C)[C@@H]1[C@H](O)CC1[C@@]3(C)CC[C@H](O)C(C)(C)[C@@H]3[C@@H](O[C@@H]3O[C@H](CO)[C@@H](O)[C@H](O)[C@H]3O[C@@H]3O[C@@H](C)[C@H](O)[C@@H](O)[C@H]3O)C[C@]12C (stereo partly specified) | inactive [at 17.4 µM]
